The text below walks through data of ChEMBL document CHEMBL2218924, “A broad activity screen in support of a chemogenomic map for kinase signalling research and drug discovery” (Biochem J, 2013).

Experiment [1] addresses T1, Serine/threonine-protein kinase Nek11 (Homo sapiens) (UniProt Q8NG66).
T1 sequence (whole entry): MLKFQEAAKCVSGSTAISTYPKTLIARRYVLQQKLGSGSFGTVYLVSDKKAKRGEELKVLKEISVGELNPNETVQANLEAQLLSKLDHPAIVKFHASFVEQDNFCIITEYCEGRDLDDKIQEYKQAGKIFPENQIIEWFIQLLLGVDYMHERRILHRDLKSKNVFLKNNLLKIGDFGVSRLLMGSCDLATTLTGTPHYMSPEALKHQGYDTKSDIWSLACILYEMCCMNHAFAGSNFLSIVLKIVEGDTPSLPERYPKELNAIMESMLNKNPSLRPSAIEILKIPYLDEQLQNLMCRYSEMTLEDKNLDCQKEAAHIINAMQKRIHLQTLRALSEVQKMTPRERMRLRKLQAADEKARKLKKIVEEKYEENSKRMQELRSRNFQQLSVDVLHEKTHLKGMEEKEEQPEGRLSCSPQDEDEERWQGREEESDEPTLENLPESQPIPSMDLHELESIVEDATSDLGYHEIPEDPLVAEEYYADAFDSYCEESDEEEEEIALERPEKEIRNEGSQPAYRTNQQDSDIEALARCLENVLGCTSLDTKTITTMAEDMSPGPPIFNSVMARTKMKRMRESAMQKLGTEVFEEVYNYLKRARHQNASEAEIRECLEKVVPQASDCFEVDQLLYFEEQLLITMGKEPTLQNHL
The settings on record: at 1 µM.

The target in experiment [2] is T1, Serine/threonine-protein kinase Nek11 (Homo sapiens). The settings on record: at 10 µM.
Experiment [3] addresses Serine/threonine-protein kinase tousled-like 2 (Homo sapiens) (UniProt Q86UE8). The settings on record: at 10 µM.
Experiment [4] addresses Angiopoietin-1 receptor (Homo sapiens) (UniProt Q02763). The settings on record: at 1 µM.
For experiment [5] the target is unchanged. The note with it: at 10 µM.
The target of experiment [6] is High affinity nerve growth factor receptor (Homo sapiens) (UniProt P04629). The note with it: at 1 µM.
High affinity nerve growth factor receptor (Homo sapiens), sequence (P04629 33-796 limits assumed): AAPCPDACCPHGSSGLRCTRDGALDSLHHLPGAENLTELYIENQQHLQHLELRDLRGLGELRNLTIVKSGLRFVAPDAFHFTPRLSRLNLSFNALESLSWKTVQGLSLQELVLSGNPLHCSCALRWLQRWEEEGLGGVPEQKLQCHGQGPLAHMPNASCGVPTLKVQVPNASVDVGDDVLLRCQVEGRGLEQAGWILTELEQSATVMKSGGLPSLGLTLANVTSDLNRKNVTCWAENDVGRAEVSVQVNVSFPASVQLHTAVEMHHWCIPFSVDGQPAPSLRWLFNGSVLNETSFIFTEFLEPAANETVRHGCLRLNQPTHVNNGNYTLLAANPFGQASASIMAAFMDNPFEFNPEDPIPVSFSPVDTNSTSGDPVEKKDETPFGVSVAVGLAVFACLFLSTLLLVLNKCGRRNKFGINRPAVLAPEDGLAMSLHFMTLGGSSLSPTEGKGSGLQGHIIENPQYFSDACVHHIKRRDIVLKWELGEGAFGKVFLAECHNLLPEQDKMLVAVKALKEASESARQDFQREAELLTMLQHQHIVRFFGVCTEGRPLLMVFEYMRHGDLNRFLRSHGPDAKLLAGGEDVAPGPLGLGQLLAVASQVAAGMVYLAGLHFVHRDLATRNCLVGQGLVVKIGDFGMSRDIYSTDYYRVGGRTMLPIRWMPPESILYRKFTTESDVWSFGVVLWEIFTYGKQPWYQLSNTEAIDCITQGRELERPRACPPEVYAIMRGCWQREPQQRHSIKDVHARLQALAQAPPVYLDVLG
For experiment [7] the target is unchanged. The settings on record: at 10 µM.
Experiment [8] concerns the target T2, Muscle, skeletal receptor tyrosine-protein kinase (Homo sapiens) (UniProt O15146).
T2 sequence (whole entry): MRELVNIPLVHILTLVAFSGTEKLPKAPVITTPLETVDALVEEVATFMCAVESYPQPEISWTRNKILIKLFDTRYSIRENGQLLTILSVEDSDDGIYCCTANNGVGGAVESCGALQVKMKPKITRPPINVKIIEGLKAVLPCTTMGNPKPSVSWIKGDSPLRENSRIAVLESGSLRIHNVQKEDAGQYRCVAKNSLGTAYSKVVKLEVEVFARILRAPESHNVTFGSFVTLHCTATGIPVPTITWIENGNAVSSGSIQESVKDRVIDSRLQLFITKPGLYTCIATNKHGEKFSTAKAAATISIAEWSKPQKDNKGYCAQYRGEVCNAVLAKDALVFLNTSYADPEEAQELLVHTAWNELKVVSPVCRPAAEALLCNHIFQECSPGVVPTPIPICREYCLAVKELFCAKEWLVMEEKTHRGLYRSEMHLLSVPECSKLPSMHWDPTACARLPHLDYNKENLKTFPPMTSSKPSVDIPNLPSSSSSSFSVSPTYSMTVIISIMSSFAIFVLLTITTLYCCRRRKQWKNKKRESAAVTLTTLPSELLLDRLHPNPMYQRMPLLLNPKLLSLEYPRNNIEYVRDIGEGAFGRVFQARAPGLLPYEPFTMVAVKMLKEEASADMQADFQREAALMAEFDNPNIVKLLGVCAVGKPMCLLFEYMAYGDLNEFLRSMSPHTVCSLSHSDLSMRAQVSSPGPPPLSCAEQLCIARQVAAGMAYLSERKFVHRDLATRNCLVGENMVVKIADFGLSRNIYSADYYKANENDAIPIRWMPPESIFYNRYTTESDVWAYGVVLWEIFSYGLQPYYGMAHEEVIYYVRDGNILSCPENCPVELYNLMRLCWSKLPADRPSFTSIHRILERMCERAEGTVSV
The note with it: at 1 µM.

Experiment [9] has as its target T2, Muscle, skeletal receptor tyrosine-protein kinase (Homo sapiens). The settings on record: at 10 µM.
Experiment [10] has as its target T3, Serine/threonine-protein kinase Nek2 (Homo sapiens) (UniProt P51955).
T3 sequence (whole entry): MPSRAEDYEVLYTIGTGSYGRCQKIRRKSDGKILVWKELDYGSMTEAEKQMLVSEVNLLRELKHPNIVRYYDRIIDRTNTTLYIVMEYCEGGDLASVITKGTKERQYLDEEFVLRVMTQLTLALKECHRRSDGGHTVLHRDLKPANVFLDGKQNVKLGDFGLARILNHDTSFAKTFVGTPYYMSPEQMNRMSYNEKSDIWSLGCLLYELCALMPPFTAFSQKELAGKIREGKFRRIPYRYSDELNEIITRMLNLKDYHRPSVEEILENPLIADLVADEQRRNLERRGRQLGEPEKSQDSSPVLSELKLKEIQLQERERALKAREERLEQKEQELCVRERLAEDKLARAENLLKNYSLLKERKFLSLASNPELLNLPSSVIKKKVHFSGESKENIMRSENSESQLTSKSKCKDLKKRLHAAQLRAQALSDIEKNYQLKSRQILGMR
The note with it: at 1 µM.

Experiment [11] concerns the target T3, Serine/threonine-protein kinase Nek2 (Homo sapiens). The settings on record: at 10 µM.
The target in experiment [12] is T4, Serine/threonine-protein kinase Nek3 (Homo sapiens) (UniProt P51956).
T4 sequence (whole entry): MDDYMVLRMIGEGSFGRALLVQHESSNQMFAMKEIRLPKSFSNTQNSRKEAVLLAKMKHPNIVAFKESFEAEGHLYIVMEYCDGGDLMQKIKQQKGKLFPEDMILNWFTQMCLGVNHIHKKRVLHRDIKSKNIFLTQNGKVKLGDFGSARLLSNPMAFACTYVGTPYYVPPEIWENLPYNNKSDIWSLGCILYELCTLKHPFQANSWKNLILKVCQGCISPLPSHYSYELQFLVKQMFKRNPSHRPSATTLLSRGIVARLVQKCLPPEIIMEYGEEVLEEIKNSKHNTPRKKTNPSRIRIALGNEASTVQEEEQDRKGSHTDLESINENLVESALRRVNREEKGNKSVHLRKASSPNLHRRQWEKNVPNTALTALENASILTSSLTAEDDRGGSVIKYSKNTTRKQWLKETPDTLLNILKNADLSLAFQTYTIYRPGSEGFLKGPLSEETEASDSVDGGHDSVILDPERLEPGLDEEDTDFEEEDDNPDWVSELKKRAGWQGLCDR
The note with it: at 1 µM.

Experiment [13] concerns the target T4, Serine/threonine-protein kinase Nek3 (Homo sapiens). The settings on record: at 10 µM.
In experiment [14] the target is Serine/threonine-protein kinase tousled-like 2 (Homo sapiens) (UniProt Q86UE8). The note with it: at 1 µM.
Serine/threonine-protein kinase tousled-like 2 (Homo sapiens), sequence (Q86UE8 whole entry, looked up): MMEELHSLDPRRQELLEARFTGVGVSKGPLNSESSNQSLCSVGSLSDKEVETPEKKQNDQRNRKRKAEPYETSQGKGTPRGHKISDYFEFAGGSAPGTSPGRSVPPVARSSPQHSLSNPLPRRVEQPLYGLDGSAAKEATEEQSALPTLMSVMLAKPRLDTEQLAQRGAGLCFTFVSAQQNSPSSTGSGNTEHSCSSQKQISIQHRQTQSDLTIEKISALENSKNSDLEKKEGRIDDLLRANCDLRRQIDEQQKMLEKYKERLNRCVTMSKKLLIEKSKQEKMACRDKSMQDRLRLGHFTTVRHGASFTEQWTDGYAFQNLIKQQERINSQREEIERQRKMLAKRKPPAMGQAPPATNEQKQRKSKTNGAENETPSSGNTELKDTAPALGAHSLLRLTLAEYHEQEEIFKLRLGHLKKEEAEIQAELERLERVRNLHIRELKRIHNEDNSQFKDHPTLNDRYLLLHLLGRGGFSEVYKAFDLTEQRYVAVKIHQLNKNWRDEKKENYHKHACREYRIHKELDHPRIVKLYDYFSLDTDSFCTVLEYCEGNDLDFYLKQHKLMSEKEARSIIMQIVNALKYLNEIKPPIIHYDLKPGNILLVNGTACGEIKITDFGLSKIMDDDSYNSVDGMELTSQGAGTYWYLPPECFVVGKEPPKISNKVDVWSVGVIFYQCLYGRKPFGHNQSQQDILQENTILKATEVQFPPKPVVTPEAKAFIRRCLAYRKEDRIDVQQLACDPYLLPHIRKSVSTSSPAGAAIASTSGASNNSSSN
In experiment [15] the target is T5, Testis-specific serine/threonine-protein kinase 1 (Homo sapiens) (UniProt Q9BXA7).
T5 sequence (whole entry): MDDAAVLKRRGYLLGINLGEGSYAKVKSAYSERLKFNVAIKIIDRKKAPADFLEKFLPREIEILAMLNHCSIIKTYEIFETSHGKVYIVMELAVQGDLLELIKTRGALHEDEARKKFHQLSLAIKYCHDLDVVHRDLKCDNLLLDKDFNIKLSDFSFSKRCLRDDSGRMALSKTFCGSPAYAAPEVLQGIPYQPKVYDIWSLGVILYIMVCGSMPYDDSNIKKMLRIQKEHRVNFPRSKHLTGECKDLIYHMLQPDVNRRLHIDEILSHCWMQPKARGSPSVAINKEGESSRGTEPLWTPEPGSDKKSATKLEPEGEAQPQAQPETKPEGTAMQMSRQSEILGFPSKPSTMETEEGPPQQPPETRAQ
The settings on record: at 1 µM.

The target of experiment [16] is T5, Testis-specific serine/threonine-protein kinase 1 (Homo sapiens). The note with it: at 10 µM.
The target in experiment [17] is T6, Testis-specific serine/threonine-protein kinase 2 (Homo sapiens) (UniProt Q96PF2).
T6 sequence (whole entry): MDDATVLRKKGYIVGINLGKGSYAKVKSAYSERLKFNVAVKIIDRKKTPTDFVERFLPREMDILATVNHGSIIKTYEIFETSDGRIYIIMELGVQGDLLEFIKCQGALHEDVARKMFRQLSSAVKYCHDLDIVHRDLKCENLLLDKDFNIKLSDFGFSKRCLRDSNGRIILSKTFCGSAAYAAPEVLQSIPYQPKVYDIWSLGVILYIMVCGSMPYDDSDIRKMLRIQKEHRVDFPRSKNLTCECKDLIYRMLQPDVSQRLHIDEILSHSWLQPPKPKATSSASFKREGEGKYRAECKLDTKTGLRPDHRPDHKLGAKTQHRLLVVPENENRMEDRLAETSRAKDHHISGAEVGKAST
The note with it: at 10 µM.

Experiment [18] concerns the target T7, Tyrosine-protein kinase Tec (Homo sapiens) (UniProt P42680).
T7 sequence (whole entry): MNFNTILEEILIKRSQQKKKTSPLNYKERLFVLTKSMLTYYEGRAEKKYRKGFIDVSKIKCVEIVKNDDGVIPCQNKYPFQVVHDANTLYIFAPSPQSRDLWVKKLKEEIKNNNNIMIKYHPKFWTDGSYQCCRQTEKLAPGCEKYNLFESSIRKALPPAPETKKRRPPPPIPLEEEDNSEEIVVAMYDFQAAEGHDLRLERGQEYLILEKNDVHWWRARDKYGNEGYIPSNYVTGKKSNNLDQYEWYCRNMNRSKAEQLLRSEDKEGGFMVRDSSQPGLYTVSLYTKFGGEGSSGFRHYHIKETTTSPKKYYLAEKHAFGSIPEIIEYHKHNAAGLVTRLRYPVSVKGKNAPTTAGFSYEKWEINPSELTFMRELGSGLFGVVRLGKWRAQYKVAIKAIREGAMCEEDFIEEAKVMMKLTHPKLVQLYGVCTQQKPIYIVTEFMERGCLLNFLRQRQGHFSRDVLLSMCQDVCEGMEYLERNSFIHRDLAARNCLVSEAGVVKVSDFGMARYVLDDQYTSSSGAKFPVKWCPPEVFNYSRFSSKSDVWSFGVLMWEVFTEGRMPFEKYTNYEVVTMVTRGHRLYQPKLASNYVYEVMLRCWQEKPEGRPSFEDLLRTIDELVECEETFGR
The settings on record: at 1 µM.

Experiment [19] addresses T7, Tyrosine-protein kinase Tec (Homo sapiens). The note with it: at 10 µM.
Experiment [20] deals with BDNF/NT-3 growth factors receptor (Homo sapiens) (UniProt Q16620). The settings on record: at 1 µM.
BDNF/NT-3 growth factors receptor (Homo sapiens), sequence (Q16620 32-822 limits assumed): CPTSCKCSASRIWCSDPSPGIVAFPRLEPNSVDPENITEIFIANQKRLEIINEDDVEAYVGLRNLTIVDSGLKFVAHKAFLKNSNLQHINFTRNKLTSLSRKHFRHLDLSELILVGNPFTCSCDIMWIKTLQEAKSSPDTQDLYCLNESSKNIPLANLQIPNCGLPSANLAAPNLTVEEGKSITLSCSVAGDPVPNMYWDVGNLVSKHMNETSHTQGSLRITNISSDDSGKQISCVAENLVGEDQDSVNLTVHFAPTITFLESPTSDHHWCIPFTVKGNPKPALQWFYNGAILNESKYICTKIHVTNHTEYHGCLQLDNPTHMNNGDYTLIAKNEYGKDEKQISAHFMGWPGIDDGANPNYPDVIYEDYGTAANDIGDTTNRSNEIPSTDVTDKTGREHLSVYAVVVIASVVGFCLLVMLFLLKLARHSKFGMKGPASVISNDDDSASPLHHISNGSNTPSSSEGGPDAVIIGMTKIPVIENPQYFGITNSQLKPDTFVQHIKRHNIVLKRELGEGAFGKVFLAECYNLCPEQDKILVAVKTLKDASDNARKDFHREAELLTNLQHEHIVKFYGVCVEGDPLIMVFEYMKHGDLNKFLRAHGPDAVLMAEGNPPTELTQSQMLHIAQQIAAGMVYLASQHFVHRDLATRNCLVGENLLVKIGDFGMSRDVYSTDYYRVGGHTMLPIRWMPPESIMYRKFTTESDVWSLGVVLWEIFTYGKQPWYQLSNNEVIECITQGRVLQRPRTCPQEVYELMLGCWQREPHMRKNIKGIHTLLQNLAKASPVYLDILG

Angiopoietin-1 receptor (Homo sapiens), sequence (Q02763 whole entry): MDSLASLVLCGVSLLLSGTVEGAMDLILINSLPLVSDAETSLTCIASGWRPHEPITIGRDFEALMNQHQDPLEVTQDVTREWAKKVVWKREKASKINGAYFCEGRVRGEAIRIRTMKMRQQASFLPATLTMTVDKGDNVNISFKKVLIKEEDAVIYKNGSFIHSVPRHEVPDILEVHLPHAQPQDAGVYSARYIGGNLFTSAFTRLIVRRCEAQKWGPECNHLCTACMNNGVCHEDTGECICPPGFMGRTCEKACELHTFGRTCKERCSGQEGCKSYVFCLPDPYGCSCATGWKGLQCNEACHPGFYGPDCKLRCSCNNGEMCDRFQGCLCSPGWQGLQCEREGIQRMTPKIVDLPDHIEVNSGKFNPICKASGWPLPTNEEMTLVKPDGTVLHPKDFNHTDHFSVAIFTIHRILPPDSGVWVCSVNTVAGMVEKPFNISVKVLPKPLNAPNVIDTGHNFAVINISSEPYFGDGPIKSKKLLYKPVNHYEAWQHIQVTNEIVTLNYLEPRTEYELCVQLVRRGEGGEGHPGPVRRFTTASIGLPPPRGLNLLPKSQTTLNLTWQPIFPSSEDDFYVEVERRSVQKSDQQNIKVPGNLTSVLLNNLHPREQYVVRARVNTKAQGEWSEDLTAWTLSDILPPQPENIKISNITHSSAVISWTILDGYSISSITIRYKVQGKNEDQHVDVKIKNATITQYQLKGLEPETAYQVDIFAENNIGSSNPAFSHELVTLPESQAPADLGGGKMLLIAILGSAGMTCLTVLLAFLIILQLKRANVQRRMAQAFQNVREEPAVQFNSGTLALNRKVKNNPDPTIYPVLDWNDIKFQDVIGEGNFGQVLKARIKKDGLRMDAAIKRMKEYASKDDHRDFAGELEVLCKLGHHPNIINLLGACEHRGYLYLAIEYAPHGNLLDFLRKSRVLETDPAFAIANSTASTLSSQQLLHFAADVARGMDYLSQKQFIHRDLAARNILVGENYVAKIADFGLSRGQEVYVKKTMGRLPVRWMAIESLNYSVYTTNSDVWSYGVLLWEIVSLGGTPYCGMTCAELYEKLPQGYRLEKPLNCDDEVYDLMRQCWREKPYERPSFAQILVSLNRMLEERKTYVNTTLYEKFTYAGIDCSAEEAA

Take `N#C/C(=C\c1ccc(O)c(O)c1)C(=O)NCc1ccccc1`: the residual activity in experiment [1] was found to be 103%; in experiment [2], 103%; in experiment [3], 85%; in [4], 89%; in experiment [5], 71%; in experiment [6], 64%. Further, the residual activity in experiment [7] is -1%.

As for `O=C1Cc2c([nH]c3ccc(Br)cc23)-c2ccccc2N1`, the residual activity in [8] was determined as 42%; in [9], 3%; in experiment [10], 95%; in experiment [11], 80%; in [12] it was 81%; in [13], 72%. Also, the residual activity in experiment [14] is 89%; in [3], 78%; in [15] it was 87%; in experiment [16], 49%; in experiment [17], 76%; in experiment [18], 92%. For the same molecule, in experiment [19], the residual activity was determined as 55%.

Consider `COc1cc2nccc(Oc3ccc(NC(=O)Nc4cc(C)on4)c(Cl)c3)c2cc1OC`, for which the residual activity stood at 17% in experiment [8]; 3% in experiment [9]; 77% in [1]; 104% in experiment [14]; 100% in experiment [3]; 2% in experiment [6]. In addition, the values for the residual activity in [7] and in experiment [20] were 0% and 42%, respectively.

As to `O=C1NC(=O)C(c2c[nH]c3ccccc23)=C1c1c[nH]c2ccccc12`, the residual activity in experiment [9] turned out to be 60%; in [1], 63%; in experiment [2], 59%; in experiment [14], 51%; in experiment [3], 9%; in experiment [6] it was 58%. Further, the results for the residual activity in experiment [7] and in experiment [20] were 8% and 29%, respectively.

With `Nc1ncnc2c1c(-c1ccc(Oc3ccccc3)cc1)cn2C1CCCC1`, the residual activity in experiment [8] was 83%; in experiment [9] it was 37%; in experiment [1], 102%; in [10] it was 77%; in experiment [11] it was 69%; in [12] it was 105%. The residual activity was determined as 55% in experiment [13]; 92% in [14]; 82% in [3]; 94% in [15]; 86% in experiment [16]; 93% in experiment [17]. Moreover, the residual activity in experiment [4] was 12%; in experiment [5], 3%; in [6], 26%; in experiment [7], -1%; in experiment [20] it was 44%.
